# Data: PubChem BioAssay (NCATS)
# Inconclusive results are not listed. Active and inactive are the calls of the source. Unless noted, calls follow the shape of the dose curve; as a rule, active = well fitted curve in either direction with a large enough effect (not every such curve was filed as active); inconclusive = small, poorly fitted or top-dose-only effect, or another doubt; inactive = flat fitted curve, though single readings scatter.
# Key:
# [1] = target: Lysosomal acid glucosylceramidase (Homo sapiens) (UniProt P04062); assay: Glucocerebrosidase-p2 (AID 348; in the data active = potency below about 10 µM; also: potency is read from the fitted curve at half-maximal effect); details: purified GBA, blue fluorogenic substrate, 40 min
# Summary of the method: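 Compounds titrated from 0.6 nM upwards against 0.2 nM enzyme in pH 5.9 citric acid/KH2PO4, taurocholate, tween-20; blue fluorogenic substrate 80 uM, 40 min room temperature, stopped and read Ex 365/Em 440 for AC50.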
# [2] = AP1 Signaling Pathway (AID 357); details: ME-180 AP-1-bla reporter, EGF-induced, beta-lactamase ratio, 5 h; at 7.69 µM (top of the series) unless noted;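 also: ME-180 reporter cells stimulated with EGF at its EC50 level; % is scaled to controls: 0 for no effect and ±100 for the full control effect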
# Summary of the method: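 In this screen, ME-180 cells in Opti-MEM with 0.5% dialyzed FBS received EC50 EGF and compound titrations for 5 h. AP-1 reporter beta-lactamase was detected via CCF4 ratio, giving AC50 for positive and negative modulators.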
# [3] = target: Cytochrome P450 1A2 (Homo sapiens) (UniProt P05177); assay: p450-cyp1a2 (AID 410; calls by dose curve; also: potency is read from the fitted curve at half-maximal effect;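 as to activity change, negative = inhibition: -100% = full effect of reference inhibitor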); details: recombinant CYP1A2, luciferin-ME demethylation, luminescence; series mostly up to 57 µM
# Summary of the method: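 Human CYP1A2 (20nM) demethylated Luciferin-ME at its Km (100uM) in 100mM KPO4. After 10 min compound preincubation, NADPH regeneration ran the reaction 60 min at room temperature. Luciferin was read by luminescence, normalized to 57 uM furafylline.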
# [4] = NFAT Signaling Pathway (AID 444); details: Jurkat NFAT-bla M1, carbachol, beta-lactamase ratio, 5 h; at 7.69 µM (top of the series) unless noted;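 also: carbachol stimulus at about its EC50 of 1 µM final; % is scaled to controls: 0 for no effect and ±100 for the full control effect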
# Summary of the method: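 Jurkat cells with NFAT-driven β-lactamase reporter and co-expressed M1 receptor, stimulated with carbachol (final 1 uM, ~EC50), compound titration, 5 h at 37 °C. CCF4 loaded 1 h at RT; 460/530 nm ratio gave %activity and AC50.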
# [5] = Stat Signaling Pathway (AID 446); details: ME-180 SIE beta-lactamase reporter, IL-6 stimulated, 5 h; at 7.69 µM (top of the series) unless noted;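 also: ME-180 cervical cancer cells given 40 pM IL-6 alongside compound; SIE-controlled beta-lactamase reporter measured as 460/530 nm FRET emission ratio; % is scaled to controls: 0 for no effect and ±100 for the full control effect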
# Summary of the method: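 IL-6/STAT signaling read in ME-180 cells via an SIE beta-lactamase reporter. Stimulus was 40 pM IL-6 (its AC50) for 5 hrs, so both activation and inhibition register.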
# [6] = target: Glucocorticoid receptor (Homo sapiens) (UniProt P04150); assay: GR-GFP Redistribution (AID 450;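 active = compounds whose dose series gives a full or clear partial fitted curve of increased nuclear translocation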; also: potency is read from the fitted curve at half-maximal effect); details: U2OS GR-GFP nuclear translocation, laser cytometry, 2 h
# [7] = target: Glucocorticoid receptor (Homo sapiens) (UniProt P04150); assay: GR-EFC Redistribution (AID 451; calls by dose curve; also: potency is read from the fitted curve at half-maximal effect); details: CHO-K1 GR-EFC translocation, beta-gal luminescence, 2 h
# Summary of the method: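 CHO-K1 cells expressing nuclear EA and GR-ED fragments of b-gal; compounds titrated up to 46 uM final, 2 h at 37 C. GR nuclear translocation read as complemented b-gal luminescence after 1 h RT detection.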
# [8] = target: Mitogen-activated protein kinase 10 (Mus musculus) (UniProt Q61831); assay: JNK3 AlphaScreen Assay (AID 530); details: JNK3 lysate, c-Jun phosphorylation; series mostly up to 57.1 µM;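 also: kinase came from lysate of stimulated human HepG2 cells; signal reports phosphorylation of biotinylated GST-cJun 1-79 at Ser73 with 10 µM ATP; % is scaled to controls: 0 for no effect and ±100 for the full control effect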
# Summary of the method: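 qHTS format: compounds tested as titrations against IL-1beta/TNF-alpha-activated HepG2 lysate JNK3 with biotin-GST-cJun substrate and 10 uM ATP at room temperature. Loss of anti-phospho-cJun AlphaScreen signal indicates inhibition.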
# [9] = target: 3',5'-cyclic-AMP phosphodiesterase 4B (Homo sapiens) (UniProt Q07343); assay: qHTS Assay for Inhibitors of PDE-IV (AID 607; active = well fitted activation curve with a large enough effect in the main read-out, with a control signal flat, not every such curve was filed as active; also: % of control where 0% means no effect); details: HEK293 ACTOne CNG channel cells, membrane potential fluorescence; series mostly up to 22.9 µM
# Summary of the method: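 Live HEK293 cells with a modified cyclic nucleotide-gated (CNG) channel report intracellular cAMP via membrane-potential dye fluorescence (ex 535/em 590 nm). Endogenous PDE-IV was targeted. Compounds were tested at up to 22.9 uM final; RO 20-1724 100 uM served as control.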
# [10] = target: Cytochrome P450 3A4 (Homo sapiens) (UniProt P08684); assay: qHTS Assay for Inhibitors and Substrates of Cytochrome P450 3A4 (AID 884; active = well fitted curve in the direction sought with a large enough effect; an effect the other way counts as inactive or inconclusive; also: nearly all actives have a fitted effect of over 50% in size; also: potency is read from the fitted curve at half-maximal effect); details: recombinant CYP3A4, Luciferin-PPXE luminescence; series mostly up to 57.1 µM
# Summary of the method: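 20 nM human CYP3A4 with 25 uM Luciferin-PPXE (at KM) in 200 mM KPO4, preincubated 10 min with compound; NADPH regeneration started a 60 min RT reaction. Luciferin detected by luminescence, normalized to 57 uM ketoconazole as full inhibition.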
# [11] = target: Cytochrome P450 3A4 (Homo sapiens) (UniProt P08684); assay: qHTS Assay for Activators of Cytochrome P450 3A4 (AID 885; active = well fitted curve in the direction sought with a large enough effect; an effect the other way counts as inactive or inconclusive; also: nearly all actives have a fitted effect of over 65% in size; also: potency is read from the fitted curve at half-maximal effect); details: recombinant CYP3A4, Luciferin-PPXE luminescence, 60 min; series mostly up to 57.1 µM
# Summary of the method: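 Quantitative HTS format: compounds preincubated with 20nM human CYP3A4 and Luciferin-PPXE substrate at KM, reaction started by NADPH regeneration, stopped after 60 min, luciferase luminescence read 20 min later.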
# [12] = qHTS Assay for Identification of Small Molecule Agonists for Hypoxia Response Element Signaling Pathway (AID 914; active = well fitted activation curve with a large enough effect in the signal ratio, with a control signal flat, not every such curve was filed as active; the % refers to the signal ratio; also: % of control where 0% means no effect); details: ME-180 (cervical carcinoma) HRE-bla reporter, beta-lactamase ratio, CoCl2, 17 h; activation: stronger effect = higher value
# Summary of the method: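 qHTS titration; ME-180 HRE-bla cells; EC50 CoCl2 co-treatment, 17 h at 37 degrees Celsius; CCF4 dye, ex 405nm, em 460nm and 530nm; %Activity from ratio; AC50.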
# [13] = qHTS Assay for Lipid Storage Modulators (AID 1519; calls by dose curve); details: Drosophila S3 cells, BODIPY lipid droplet/cell ratio, laser cytometry, cells loaded with oleic acid; for activity change, negative = inhibition: at 57.5 µM (top of the series)
# Summary of the method: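 Cells seeded at 5,000 per well were treated with compounds over a concentration series and loaded with oleic acid (400 uM, as added). Lipid droplet fluorescence (488 nm excitation, 500-530 nm channel) was read by laser-scanning cytometry and normalized to 20 uM Triacsin C.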
# [14] = target: Dual specificity protein kinase CLK4 (Homo sapiens) (UniProt Q9HAZ1); assay: qHTS Assay for Inhibitors of CDC-like Kinase 4 (Kinase-Glo Assay) (AID 1770; active = well fitted curve in the direction sought with a large enough effect; an effect the other way counts as inactive or inconclusive; also: % is scaled to controls: 0 for no effect and ±100 for the full control effect; nearly all actives have a fitted effect of over 65% in size); details: recombinant Clk4, Kinase-Glo ATP depletion luminescence; series mostly up to 66.7 µM
# Summary of the method: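 Recombinant human Clk4 (25 nM) phosphorylated RS repeat peptide (100 uM) with 1 uM ATP in Tris pH 7.5/MgCl2/EGTA/DTT/Triton buffer for 4.5 h at room temperature. Residual ATP was quantified by Kinase-Glo luciferase luminescence.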
# [15] = target: Dual specificity protein kinase CLK4 (Homo sapiens) (UniProt Q9HAZ1); assay: qHTS Assay for Inhibitors of CDC-like Kinase 4 (ADP-Glo Assay) (AID 1771; active = well fitted curve in the direction sought with a large enough effect; an effect the other way counts as inactive or inconclusive; also: % is scaled to controls: 0 for no effect and ±100 for the full control effect; nearly all actives have a fitted effect of over 70% in size); details: recombinant CLK4, ADP-Glo luminescence; series mostly up to 80 µM
# Summary of the method: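 Clk4 (25 nM) was incubated 1 hr at room temperature with 100 uM RS repeat peptide and 1 uM ATP in buffer with 2 mM MgCl2, 0.5 mM EGTA, 2.5 mM DTT. ADP formed was quantified by ADP-Glo luminescence.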
# [16] = target: Dual specificity protein kinase CLK4 (Homo sapiens) (UniProt Q9HAZ1); assay: qHTS Assay for Inhibitors of CDC-like Kinase 4 (ADP-FP Assay) (AID 1795; active = well fitted curve in the direction sought with a large enough effect; an effect the other way counts as inactive or inconclusive; also: % is scaled to controls: 0 for no effect and ±100 for the full control effect; nearly all actives have a fitted effect of over 60% in size); details: Transcreener ADP fluorescence polarization; series mostly up to 50 µM
# Summary of the method: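 Recombinant human Clk4 (6.25 nM) phosphorylated RS repeat peptide (100 uM) with 1 uM ATP in Tris pH 7.5/MgCl2/EGTA/DTT/Triton buffer for one hour. ADP was quantified by Transcreener competitive fluorescence polarization against an ADP calibration curve.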
# [17] = target: Ubiquitin carboxyl-terminal hydrolase 1 (Homo sapiens) (UniProt O94782); assay: Inhibitors of USP1/UAF1: Pilot qHTS (AID 504865; active = well fitted curve in the direction sought with a large enough effect; an effect the other way counts as inactive or inconclusive; also: nearly all actives have a fitted effect of over 35% in size; also: potency is read from the fitted curve at half-maximal effect); details: purified USP1/UAF1, Ub-rhodamine cleavage fluorescence; series mostly up to 54.9 µM
# Summary of the method: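 USP1/UAF1 complex (1nM) preincubated with compound 15 min at room temperature, then Ub-Rho substrate (150nM final) added. Fluorescence read kinetically at 480/540 nm, 6 reads every 60 seconds. Buffer: 50mM HEPES pH 7.8, 0.5mM EDTA, 0.1 mg/ml BSA, 1mM TCEP, 0.01% Tween-20.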
# [18] = Confirmation and Secondary Assay for Modulators of Hemoglobin Beta Chain Splicing at IVS2 654 locus (AID 910; active = well fitted curve in the direction sought with a large enough effect; an effect the other way counts as inactive or inconclusive;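 also: HeLa cells stably carrying EGFP split by mutant beta-globin IVS2-654 intron; % of control where 0% means no effect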); details: HeLa EGFP-654 splicing reporter, GFP fluorescence, 48 h; series mostly up to 38.3 µM
# Summary of the method: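 HeLa cells stably expressing EGFP interrupted by β-globin IVS2-654 intron, seeded overnight in Opti-MEM/2% FCS, then treated 2 days at 37 °C. Restored splicing read as total peak GFP intensity per well by laser scanning cytometry (488 nm excitation, 500–520 nm emission); 500 nM antisense PNA as control.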
# [19] = Confirmation and Secondary Assay for Modulators of Hemoglobin Beta Chain Splicing at IVS2 705 locus (AID 930; active = well fitted curve in the direction sought with a large enough effect; an effect the other way counts as inactive or inconclusive;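 also: HeLa cells stably expressing the EGFP-705 splicing reporter; GFP fluorescence per well restored by corrected splicing of the IVS2-705 intron in EGFP; % of control where 0% means no effect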); details: HeLa EGFP-705 splicing reporter, GFP fluorescence, 48 h; series mostly up to 38.3 µM
# Summary of the method: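 Secondary splice-site specificity test uses HeLa expressing CMV-driven EGFP interrupted by IVS2-705; cells were treated 2 days at 37C with 500 nM antisense PNA as positive control.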
# [20] = measured here: cell count channel max response
# [21] = measured here: lipid channel max response
# Sequence of 3',5'-cyclic-AMP phosphodiesterase 4B (Homo sapiens) (Q07343 whole entry, looked up): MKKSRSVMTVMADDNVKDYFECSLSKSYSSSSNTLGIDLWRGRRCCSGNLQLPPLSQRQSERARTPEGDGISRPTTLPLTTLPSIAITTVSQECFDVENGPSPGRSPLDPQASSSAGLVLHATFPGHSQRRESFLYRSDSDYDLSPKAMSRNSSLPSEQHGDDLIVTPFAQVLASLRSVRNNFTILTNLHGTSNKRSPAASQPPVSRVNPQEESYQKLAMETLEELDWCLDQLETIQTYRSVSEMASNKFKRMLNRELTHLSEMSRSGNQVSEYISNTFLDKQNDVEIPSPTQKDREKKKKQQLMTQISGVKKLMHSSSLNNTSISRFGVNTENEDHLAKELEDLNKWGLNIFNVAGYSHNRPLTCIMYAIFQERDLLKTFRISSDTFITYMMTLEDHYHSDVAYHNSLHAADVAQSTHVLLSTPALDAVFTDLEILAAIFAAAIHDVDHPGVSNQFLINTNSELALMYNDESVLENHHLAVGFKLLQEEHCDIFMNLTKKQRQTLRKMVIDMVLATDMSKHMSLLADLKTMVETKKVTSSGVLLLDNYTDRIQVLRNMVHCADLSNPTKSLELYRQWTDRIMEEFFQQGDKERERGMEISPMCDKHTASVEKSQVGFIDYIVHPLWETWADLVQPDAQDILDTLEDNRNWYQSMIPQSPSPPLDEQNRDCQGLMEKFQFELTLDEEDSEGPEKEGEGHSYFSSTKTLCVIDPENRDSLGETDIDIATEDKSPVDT
# Sequence of Cytochrome P450 3A4 (Homo sapiens) (P08684 whole entry, looked up): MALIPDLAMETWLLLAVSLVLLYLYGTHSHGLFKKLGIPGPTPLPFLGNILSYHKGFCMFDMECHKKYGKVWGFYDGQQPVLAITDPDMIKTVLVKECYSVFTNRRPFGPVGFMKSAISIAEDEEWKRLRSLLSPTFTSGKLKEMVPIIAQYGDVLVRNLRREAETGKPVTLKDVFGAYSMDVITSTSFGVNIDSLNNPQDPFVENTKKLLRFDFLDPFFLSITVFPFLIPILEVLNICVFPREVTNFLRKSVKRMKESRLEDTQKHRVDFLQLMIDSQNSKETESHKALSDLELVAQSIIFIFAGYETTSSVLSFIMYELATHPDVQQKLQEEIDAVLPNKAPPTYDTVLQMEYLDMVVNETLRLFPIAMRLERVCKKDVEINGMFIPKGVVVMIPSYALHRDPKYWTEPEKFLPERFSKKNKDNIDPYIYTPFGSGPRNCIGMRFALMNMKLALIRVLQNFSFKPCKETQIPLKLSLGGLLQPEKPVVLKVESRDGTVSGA
# Sequence of Lysosomal acid glucosylceramidase (Homo sapiens) (P04062 whole entry, looked up): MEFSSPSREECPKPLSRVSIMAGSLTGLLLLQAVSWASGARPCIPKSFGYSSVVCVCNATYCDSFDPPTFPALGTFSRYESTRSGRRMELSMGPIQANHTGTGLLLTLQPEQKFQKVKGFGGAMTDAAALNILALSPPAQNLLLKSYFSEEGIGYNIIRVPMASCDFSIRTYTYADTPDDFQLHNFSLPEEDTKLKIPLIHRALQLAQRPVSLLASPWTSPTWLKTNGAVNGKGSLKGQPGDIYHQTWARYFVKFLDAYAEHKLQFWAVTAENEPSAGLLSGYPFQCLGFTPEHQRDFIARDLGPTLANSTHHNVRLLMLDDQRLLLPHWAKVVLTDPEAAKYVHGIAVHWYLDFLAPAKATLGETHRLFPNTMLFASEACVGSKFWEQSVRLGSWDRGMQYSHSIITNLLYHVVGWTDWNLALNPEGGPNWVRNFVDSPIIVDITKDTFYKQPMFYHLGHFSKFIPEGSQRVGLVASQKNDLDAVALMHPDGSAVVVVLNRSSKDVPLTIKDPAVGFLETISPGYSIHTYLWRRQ
# Sequence of Dual specificity protein kinase CLK4 (Homo sapiens) (Q9HAZ1 whole entry, looked up): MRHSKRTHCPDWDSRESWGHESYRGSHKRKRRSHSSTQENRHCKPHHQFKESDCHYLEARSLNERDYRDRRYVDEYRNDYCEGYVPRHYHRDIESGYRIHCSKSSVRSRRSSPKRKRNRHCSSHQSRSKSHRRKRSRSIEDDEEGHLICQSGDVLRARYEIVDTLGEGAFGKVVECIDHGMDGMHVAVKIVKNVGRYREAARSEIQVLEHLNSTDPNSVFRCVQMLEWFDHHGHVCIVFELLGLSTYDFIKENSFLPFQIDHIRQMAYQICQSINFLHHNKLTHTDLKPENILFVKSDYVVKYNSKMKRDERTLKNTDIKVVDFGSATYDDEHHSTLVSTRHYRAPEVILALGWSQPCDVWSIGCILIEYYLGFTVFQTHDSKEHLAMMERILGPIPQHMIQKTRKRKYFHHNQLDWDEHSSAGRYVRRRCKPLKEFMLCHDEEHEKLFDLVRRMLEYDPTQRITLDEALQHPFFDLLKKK
# Sequence of Cytochrome P450 1A2 (Homo sapiens) (P05177 whole entry, looked up): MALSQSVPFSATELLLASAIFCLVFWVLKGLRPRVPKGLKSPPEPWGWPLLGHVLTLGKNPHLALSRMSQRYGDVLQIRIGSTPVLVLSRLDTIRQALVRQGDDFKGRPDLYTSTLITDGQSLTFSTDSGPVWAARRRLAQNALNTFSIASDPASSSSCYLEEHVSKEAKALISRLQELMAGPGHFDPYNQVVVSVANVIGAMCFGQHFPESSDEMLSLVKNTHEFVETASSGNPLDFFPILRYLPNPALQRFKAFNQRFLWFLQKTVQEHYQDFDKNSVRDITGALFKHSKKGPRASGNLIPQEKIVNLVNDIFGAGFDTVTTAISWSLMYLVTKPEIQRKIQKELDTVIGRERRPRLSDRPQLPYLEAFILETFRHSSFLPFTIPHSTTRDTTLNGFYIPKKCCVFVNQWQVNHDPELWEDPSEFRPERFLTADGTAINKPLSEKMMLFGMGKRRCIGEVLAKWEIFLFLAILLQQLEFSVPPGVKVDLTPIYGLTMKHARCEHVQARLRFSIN
# Sequence of Ubiquitin carboxyl-terminal hydrolase 1 (Homo sapiens) (O94782 whole entry, looked up): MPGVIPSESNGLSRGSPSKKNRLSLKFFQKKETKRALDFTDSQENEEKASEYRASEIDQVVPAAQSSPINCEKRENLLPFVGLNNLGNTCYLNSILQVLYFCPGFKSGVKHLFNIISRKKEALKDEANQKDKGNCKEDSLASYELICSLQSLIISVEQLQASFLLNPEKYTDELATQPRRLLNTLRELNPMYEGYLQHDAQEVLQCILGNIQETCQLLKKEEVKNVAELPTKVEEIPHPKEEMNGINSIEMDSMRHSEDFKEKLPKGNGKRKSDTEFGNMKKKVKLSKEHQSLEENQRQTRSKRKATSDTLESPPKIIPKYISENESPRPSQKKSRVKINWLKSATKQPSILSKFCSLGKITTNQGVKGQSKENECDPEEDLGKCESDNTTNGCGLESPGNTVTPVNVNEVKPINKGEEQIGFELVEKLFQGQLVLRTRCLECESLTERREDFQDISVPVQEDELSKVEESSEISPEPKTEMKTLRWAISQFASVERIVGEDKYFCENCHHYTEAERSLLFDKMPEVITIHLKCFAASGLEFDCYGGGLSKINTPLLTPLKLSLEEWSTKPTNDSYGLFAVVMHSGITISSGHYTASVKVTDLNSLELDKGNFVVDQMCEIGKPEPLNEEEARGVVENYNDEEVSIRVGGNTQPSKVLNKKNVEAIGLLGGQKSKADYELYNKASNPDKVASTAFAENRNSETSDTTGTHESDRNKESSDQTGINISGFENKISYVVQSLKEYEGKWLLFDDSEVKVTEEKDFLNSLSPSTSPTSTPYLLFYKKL
# Sequence of Glucocorticoid receptor (Homo sapiens) (P04150 whole entry, looked up, the tested form may be a part): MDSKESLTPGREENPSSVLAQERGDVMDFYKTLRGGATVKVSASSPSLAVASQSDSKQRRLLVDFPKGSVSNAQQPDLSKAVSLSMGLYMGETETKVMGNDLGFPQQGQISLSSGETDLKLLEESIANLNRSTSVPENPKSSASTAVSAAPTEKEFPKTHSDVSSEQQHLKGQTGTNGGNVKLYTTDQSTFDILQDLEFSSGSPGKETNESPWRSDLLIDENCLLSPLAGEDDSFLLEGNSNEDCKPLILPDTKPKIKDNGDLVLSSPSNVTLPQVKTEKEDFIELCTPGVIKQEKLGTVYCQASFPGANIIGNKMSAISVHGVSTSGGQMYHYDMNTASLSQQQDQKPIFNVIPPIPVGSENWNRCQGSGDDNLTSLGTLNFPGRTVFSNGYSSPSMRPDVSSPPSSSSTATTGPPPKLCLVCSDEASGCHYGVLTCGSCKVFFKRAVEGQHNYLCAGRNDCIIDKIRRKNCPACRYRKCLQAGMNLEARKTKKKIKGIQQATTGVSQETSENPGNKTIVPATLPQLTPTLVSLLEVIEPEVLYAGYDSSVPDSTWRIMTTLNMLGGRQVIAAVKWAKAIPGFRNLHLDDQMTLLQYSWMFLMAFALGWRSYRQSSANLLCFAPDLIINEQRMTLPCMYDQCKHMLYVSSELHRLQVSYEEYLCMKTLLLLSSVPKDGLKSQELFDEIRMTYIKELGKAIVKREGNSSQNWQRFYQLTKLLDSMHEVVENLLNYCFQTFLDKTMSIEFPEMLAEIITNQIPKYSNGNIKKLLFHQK
structure (smiles),measurement,setting,value
CNc1cc(-c2ccccc2C(F)(F)F)ncn1,Potency,[1],> 11.4 µM (inactive)
same,"activity change, negative = inhibition",[2],4.62% (inactive)
same,Potency,[3],15.8 µM (active)
same,"activity change, negative = inhibition",[4],1.13% (inactive)
same,"activity, negative = inhibition",[5],7.97% (inactive)
same,Potency,[6],> 46 µM (inactive)
same,Potency,[7],> 46 µM (inactive)
same,outcome,[8],inactive
same,Potency,[9],inactive
same,Potency,[10],inactive
same,Potency,[11],15.8 µM (active)
same,activation,[12],17.1% (inactive)
same,"activity change, negative = inhibition",[13],1.87% (inactive)
same,max response,[13]; [20],21.4%
same,max response,[13]; [21],21.2%
same,Potency,[14],inactive
same,Potency,[15],inactive
same,Potency,[16],inactive
same,Potency,[17],inactive
O=C(c1csnn1)N1CCC2(CC1)CN(c1ccccc1)C2,Potency,[1],> 11.4 µM (inactive)
same,"activity change, negative = inhibition",[2],-4.3% (inactive)
same,Potency,[3],inactive
same,"activity change, negative = inhibition",[4],-3.86% (inactive)
same,"activity, negative = inhibition",[5],4.17% (inactive)
same,Potency,[7],> 46 µM (inactive)
same,outcome,[8],inactive
same,Potency,[9],inactive
same,activation,[12],-12.1% (inactive)
same,"activity change, negative = inhibition",[13],4.49% (inactive)
same,max response,[13]; [20],13.3%
same,max response,[13]; [21],20.7%
CN(C)c1nc(-c2ccoc2)nc2ccccc12,Potency,[1],> 11.4 µM (inactive)
same,"activity change, negative = inhibition",[2],-8.03% (inactive)
same,Potency,[3],0.501 µM (active)
same,"activity change, negative = inhibition",[4],-9.32% (inactive)
same,"activity, negative = inhibition",[5],6.57% (inactive)
same,Potency,[6],> 46 µM (inactive)
same,Potency,[7],> 46 µM (inactive)
same,outcome,[8],inactive
same,Potency,[11],inactive
same,outcome,[18],inactive
same,outcome,[19],inactive
same,"activity change, negative = inhibition",[13],8.68% (inactive)
same,max response,[13]; [20],8.73%
same,max response,[13]; [21],18.5%
same,Potency,[17],56.2 µM (active)
COc1ccccc1CNc1ccnc(-c2ccoc2)n1,Potency,[1],> 11.4 µM (inactive)
same,"activity change, negative = inhibition",[2],-2.58% (inactive)
same,Potency,[3],1.58 µM (active)
same,"activity change, negative = inhibition",[4],-21% (inactive)
same,"activity, negative = inhibition",[5],-4.66% (inactive)
same,Potency,[6],> 46 µM (inactive)
same,Potency,[7],> 46 µM (inactive)
same,outcome,[8],inactive
same,Potency,[10],2.51 µM (active)
same,Potency,[11],inactive
same,outcome,[18],inactive
same,outcome,[19],inactive
same,"activity change, negative = inhibition",[13],8.47% (inactive)
same,max response,[13]; [20],-15.1%
same,max response,[13]; [21],2.83%
same,Potency,[17],50.1 µM (active)
COc1ccc(NC(=O)N2CC3(CCN(C(C)=O)CC3)C2)cc1,Potency,[1],> 11.4 µM (inactive)
same,"activity change, negative = inhibition",[2],8.48% (inactive)
same,Potency,[3],inactive
same,"activity change, negative = inhibition",[4],-0.444% (inactive)
same,"activity, negative = inhibition",[5],-0.267% (inactive)
same,Potency,[7],> 46 µM (inactive)
same,outcome,[8],inactive
same,Potency,[9],inactive
same,activation,[12],-8.17% (inactive)
same,"activity change, negative = inhibition",[13],3.83% (inactive)
same,max response,[13]; [20],13.9%
same,max response,[13]; [21],23.3%
CN(C)c1ncc2nc(-c3ccc(F)cc3)c(=O)n(C[C@H]3CCCO3)c2n1,Potency,[1],> 11.4 µM (inactive)
same,"activity change, negative = inhibition",[2],26.6% (inactive)
same,Potency,[3],2.51 µM (active)
same,"activity change, negative = inhibition",[4],26.7% (inactive)
same,Potency,[6],> 9.22 µM (inactive)
same,outcome,[8],inactive
same,Potency,[9],inactive
same,"activity change, negative = inhibition",[13],-2.2% (inactive)
same,max response,[13]; [20],12.6%
same,max response,[13]; [21],6.86%
same,Potency,[14],inactive
same,Potency,[15],inactive
same,Potency,[17],inactive
Cc1ccccc1-c1cncnc1NCc1ccccc1,Potency,[1],> 11.4 µM (inactive)
same,"activity change, negative = inhibition",[2],-6.25% (inactive)
same,Potency,[3],12.6 µM (active)
same,Potency,[6],> 46 µM (inactive)
same,Potency,[7],> 46 µM (inactive)
same,outcome,[8],inactive
same,Potency,[10],0.316 µM (active)
same,Potency,[11],inactive
same,"activity change, negative = inhibition",[13],5.04% (inactive)
same,max response,[13]; [20],7.66%
same,max response,[13]; [21],10.6%
same,Potency,[14],inactive
same,Potency,[15],inactive
same,Potency,[16],inactive
same,Potency,[17],inactive
